Results: the supplement of paper PMC10849652
The full data set covers some 8,800 targets. This sample favours those with a hit. About 0.5% of all pairs of compound and target were hits. Unmarked numbers belong to inactive results.

Key:
Experiment in all cases: log2 fold change, soluble protein after heating vs DMSO (PISA); higher = thermal stabilisation; K562 lysate, 10 uM; active = over 0.2 and 3.5 SD of the protein, either way, in both replicates (recomputed)
vemurafenib = compound: CCCS(=O)(=O)Nc1ccc(F)c(C(=O)c2c[nH]c3ncc(-c4ccc(Cl)cc4)cc23)c1F [vemurafenib]
Procedure, shortened: (§1)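 To prepare the extract, K562 pellets were dounce-homogenised in PBS pH 7.4 with 1 mM MgCl2, giving crude material at 1 mg/mL protein. This was treated with 10 μM compound for 30 min, then heated in aliquots for 3 min over 48°C-58°C before pooling and addition of NP-40 to 0.5% at 4°C. Centrifugation at 21,000xg for 90 min left soluble protein in the supernatant, which TMTpro 16plex LC-MS/MS quantified with equalised channel sums. Results are log-two fold changes in thermal stability compared with solvent controls, from duplicates.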

[1] = compound: CCCS(=O)(=O)Nc1ccc(F)c(C(=O)c2c[nH]c3ncc(Cl)cc23)c1F
Procedure, shortened: as §1

[2] = compound: CC[C@@H]1C(=O)N(C)c2cnc(Nc3ccc(C(=O)NC4CCN(C)CC4)cc3OC)nc2N1C1CCCC1
Procedure, shortened: as §1

volasertib = compound: CC[C@@H]1C(=O)N(C)c2cnc(Nc3ccc(C(=O)N[C@H]4CC[C@H](N5CCN(CC6CC6)CC5)CC4)cc3OC)nc2N1C(C)C [volasertib]
Procedure, shortened: as §1

[3] = compound: CCn1c(C(=O)N(C2CC2)C2CC2)cc2c3c(ncn3C)c(Nc3cc(C)n(C)n3)nc21
Procedure, shortened: as §1

[4] = compound: CCn1cc(-c2ccnc3[nH]c(-c4cccc(CN(C)C)c4)cc23)c(-c2ccc(NC(=O)N(C)C)cc2)n1
Procedure, shortened: as §1

[5] = compound: CN1CCC(CNc2ccc3ncc(-c4cccc(OC(F)(F)F)c4)n3n2)CC1
Procedure, shortened: as §1

saracatinib = compound: CN1CCN(CCOc2cc(OC3CCOCC3)c3c(Nc4c(Cl)ccc5c4OCO5)ncnc3c2)CC1 [saracatinib]
Procedure, shortened: as §1

sotrastaurin = compound: CN1CCN(c2nc(C3=C(c4c[nH]c5ccccc45)C(=O)NC3=O)c3ccccc3n2)CC1 [sotrastaurin]
Procedure, shortened: as §1

alvocidib = compound: CN1CC[C@H](c2c(O)cc(O)c3c(=O)cc(-c4ccccc4Cl)oc23)[C@H](O)C1 [alvocidib]
Procedure, shortened: as §1

Tubastatin A = compound: CN1CCc2c(c3ccccc3n2Cc2ccc(C(=O)NO)cc2)C1 [Tubastatin A]
Procedure, shortened: as §1

[6] = compound: CNC(=O)C1=CC=CC=C1NC2=NC(=NC=C2Cl)NC3=C(C=C(C=C3)N4CCOCC4)OC
Procedure, shortened: as §1

defactinib = compound: CNC(=O)c1ccc(Nc2ncc(C(F)(F)F)c(NCc3nccnc3N(C)S(C)(=O)=O)n2)cc1 [defactinib]
Procedure, shortened: as §1

[7] = compound: CNc1nc(-c2ccc3c(N)n[nH]c3c2)cc(N2C[C@@H](C(=O)NC3CCCCC3)CC[C@H]2C)n1
Procedure, shortened: as §1

encorafenib = compound: COC(=O)N[C@@H](C)CNc1nccc(-c2cn(C(C)C)nc2-c2cc(Cl)cc(NS(C)(=O)=O)c2F)n1 [encorafenib]
Procedure, shortened: as §1

[8] = compound: COC(=O)[C@H](CCSC)NC(=O)C1=C(C=C(C=C1)NC[C@H](CS)N)C2=CC=CC=C2
Procedure, shortened: as §1

alisertib = compound: COc1cc(Nc2ncc3c(n2)-c2ccc(Cl)cc2C(c2c(F)cccc2OC)=NC3)ccc1C(=O)O [alisertib]
Procedure, shortened: as §1

[9] = compound: COc1cc2nc(-c3cc(F)ccc3O)nc(N[C@@H]3CNC[C@H]3C(C)(C)O)c2cc1OC
Procedure, shortened: as §1

gefitinib = compound: COc1cc2ncnc(Nc3ccc(F)c(Cl)c3)c2cc1OCCCN1CCOCC1 [gefitinib]
Procedure, shortened: as §1

barasertib = compound: CCN(CCCOc1ccc2c(Nc3cc(CC(=O)Nc4cccc(F)c4)[nH]n3)ncnc2c1)CCOP(=O)(O)O [barasertib]
Procedure, shortened: as §1

Sequence of UniProt Q13825 (Q13825 whole entry, looked up): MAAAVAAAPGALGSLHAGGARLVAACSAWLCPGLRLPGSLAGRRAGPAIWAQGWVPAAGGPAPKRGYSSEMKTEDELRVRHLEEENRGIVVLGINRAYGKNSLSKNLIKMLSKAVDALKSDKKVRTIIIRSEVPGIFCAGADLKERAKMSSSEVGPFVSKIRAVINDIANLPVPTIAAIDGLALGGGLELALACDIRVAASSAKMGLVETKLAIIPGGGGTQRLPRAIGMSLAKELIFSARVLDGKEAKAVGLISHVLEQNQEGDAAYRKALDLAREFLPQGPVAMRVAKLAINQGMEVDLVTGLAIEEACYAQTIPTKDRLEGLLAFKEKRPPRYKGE
Sequence of UniProt Q9Y297 (Q9Y297 whole entry, looked up): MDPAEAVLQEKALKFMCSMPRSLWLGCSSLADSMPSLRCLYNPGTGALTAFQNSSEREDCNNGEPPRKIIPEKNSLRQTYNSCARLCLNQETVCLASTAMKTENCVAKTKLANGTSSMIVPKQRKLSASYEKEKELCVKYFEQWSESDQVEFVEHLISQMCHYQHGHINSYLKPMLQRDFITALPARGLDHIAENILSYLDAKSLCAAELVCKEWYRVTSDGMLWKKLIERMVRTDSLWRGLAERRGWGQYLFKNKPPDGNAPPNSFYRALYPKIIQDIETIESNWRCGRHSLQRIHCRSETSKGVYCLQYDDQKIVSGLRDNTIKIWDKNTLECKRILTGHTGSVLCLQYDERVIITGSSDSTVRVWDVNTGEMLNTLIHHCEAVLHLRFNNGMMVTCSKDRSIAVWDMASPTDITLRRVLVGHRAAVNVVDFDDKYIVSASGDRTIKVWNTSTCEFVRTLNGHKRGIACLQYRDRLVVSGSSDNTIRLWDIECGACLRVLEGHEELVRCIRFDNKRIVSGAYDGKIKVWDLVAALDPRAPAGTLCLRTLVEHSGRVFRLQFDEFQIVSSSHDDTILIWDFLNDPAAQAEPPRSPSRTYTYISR
Sequence of UniProt A8MTT3 (A8MTT3 whole entry, looked up): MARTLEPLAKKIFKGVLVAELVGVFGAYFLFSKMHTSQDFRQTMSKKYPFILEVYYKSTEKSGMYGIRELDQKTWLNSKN
Sequence of UniProt Q9BYV8 (Q9BYV8 whole entry, looked up): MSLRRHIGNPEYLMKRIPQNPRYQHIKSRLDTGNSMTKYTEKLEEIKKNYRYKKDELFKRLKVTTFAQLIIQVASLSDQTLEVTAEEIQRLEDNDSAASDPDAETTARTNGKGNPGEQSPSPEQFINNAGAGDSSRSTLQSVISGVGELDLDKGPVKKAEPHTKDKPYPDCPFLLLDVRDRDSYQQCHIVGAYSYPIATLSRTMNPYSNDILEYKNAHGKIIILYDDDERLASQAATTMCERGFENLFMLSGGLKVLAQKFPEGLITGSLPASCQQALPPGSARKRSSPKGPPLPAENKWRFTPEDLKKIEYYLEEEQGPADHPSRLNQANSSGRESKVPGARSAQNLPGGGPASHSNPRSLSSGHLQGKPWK
Sequence of UniProt O76039 (O76039 whole entry, looked up): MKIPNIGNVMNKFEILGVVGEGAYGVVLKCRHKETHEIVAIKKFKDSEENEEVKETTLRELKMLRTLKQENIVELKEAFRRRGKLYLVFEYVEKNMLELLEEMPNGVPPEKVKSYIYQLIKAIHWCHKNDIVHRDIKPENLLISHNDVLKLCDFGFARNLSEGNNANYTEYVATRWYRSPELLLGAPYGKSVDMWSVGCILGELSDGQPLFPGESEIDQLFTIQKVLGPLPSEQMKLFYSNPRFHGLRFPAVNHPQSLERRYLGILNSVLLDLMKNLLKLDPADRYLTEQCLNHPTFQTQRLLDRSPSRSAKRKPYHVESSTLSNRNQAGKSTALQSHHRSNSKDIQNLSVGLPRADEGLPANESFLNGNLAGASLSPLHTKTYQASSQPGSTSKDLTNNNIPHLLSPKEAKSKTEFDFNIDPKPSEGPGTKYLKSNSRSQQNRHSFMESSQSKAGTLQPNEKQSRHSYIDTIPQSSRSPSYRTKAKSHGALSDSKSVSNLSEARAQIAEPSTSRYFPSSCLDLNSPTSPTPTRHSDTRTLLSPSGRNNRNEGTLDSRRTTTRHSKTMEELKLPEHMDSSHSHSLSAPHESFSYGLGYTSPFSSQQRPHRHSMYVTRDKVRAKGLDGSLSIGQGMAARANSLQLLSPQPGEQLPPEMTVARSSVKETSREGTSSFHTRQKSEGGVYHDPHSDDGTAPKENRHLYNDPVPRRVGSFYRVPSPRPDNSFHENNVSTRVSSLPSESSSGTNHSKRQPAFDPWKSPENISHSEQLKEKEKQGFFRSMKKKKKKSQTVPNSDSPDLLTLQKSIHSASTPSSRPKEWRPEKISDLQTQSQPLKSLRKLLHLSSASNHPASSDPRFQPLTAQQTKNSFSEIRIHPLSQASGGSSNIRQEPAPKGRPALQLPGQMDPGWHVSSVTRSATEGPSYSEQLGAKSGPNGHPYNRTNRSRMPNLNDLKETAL
Sequence of UniProt Q8NDD1 (Q8NDD1 whole entry, looked up): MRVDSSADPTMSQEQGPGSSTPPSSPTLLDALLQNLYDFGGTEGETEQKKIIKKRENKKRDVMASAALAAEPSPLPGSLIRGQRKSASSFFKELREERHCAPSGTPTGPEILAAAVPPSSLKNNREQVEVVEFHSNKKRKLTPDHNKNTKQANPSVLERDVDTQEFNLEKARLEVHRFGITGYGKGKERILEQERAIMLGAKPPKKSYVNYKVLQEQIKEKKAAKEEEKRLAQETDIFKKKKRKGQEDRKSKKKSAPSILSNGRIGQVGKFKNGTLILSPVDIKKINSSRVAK
Sequence of UniProt P49336 (P49336 whole entry, looked up): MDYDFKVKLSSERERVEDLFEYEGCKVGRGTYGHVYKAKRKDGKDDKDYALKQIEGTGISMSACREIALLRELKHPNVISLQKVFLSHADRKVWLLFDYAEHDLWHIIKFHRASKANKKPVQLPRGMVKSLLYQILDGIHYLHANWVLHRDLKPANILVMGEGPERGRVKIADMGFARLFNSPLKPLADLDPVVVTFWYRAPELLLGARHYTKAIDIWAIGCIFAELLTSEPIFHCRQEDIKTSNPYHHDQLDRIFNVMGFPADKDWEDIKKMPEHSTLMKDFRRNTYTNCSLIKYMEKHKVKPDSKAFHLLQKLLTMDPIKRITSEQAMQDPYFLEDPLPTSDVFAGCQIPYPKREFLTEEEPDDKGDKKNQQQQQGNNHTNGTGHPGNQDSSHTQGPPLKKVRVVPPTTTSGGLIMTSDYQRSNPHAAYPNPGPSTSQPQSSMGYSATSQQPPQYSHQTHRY
Sequence of UniProt Q15059 (Q15059 whole entry, looked up): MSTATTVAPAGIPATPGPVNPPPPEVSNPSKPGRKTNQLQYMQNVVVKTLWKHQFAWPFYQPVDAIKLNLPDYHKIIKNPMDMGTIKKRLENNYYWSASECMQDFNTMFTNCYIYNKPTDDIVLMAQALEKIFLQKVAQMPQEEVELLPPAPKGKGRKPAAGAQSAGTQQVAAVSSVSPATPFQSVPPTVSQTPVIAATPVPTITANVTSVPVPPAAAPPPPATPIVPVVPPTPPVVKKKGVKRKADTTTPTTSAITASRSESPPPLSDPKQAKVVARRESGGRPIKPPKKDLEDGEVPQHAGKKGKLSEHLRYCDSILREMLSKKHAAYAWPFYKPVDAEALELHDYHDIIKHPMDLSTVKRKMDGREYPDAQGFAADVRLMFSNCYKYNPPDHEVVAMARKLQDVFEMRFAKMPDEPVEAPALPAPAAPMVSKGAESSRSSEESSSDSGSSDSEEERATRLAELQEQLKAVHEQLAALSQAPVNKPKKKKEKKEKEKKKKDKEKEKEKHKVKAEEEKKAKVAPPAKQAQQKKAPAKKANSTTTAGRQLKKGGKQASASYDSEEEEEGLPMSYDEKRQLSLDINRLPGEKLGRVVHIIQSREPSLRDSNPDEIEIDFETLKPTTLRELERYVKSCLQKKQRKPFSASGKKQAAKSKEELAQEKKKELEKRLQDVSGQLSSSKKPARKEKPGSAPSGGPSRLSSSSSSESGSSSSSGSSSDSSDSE
Sequence of UniProt P33681 (P33681 whole entry, looked up): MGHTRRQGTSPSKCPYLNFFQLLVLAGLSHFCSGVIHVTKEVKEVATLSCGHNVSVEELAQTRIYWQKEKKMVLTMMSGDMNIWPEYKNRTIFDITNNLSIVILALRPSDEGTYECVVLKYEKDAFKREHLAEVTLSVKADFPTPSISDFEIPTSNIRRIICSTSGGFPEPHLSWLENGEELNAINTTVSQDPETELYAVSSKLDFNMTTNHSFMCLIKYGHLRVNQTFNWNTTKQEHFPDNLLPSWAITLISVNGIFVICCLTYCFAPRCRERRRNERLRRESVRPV
Sequence of UniProt Q5U623 (Q5U623 whole entry, looked up): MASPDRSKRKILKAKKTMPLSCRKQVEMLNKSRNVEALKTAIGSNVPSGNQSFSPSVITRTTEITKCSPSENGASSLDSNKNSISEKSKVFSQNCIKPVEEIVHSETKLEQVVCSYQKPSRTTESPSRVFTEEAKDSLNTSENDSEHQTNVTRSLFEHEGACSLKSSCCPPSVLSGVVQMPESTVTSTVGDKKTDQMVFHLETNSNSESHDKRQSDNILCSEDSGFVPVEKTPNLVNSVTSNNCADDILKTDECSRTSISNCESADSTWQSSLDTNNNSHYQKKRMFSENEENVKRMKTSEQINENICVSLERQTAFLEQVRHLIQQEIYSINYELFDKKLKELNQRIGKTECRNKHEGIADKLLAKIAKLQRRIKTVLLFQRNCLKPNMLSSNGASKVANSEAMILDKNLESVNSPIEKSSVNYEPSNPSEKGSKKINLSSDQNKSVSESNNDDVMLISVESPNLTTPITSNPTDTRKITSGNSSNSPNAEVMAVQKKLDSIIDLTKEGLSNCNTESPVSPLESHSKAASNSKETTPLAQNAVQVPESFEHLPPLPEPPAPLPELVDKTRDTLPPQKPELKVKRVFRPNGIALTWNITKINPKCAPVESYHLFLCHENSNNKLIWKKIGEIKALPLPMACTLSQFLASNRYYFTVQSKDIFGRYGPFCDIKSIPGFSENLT

Row | Target | log2 fold change (vemurafenib) | log2 fold change [1] | log2 fold change [2] | log2 fold change (volasertib) | log2 fold change [3] | log2 fold change [4] | log2 fold change [5] | log2 fold change (saracatinib) | log2 fold change (sotrastaurin) | log2 fold change (alvocidib) | log2 fold change (Tubastatin A) | log2 fold change [6] | log2 fold change (defactinib) | log2 fold change [7] | log2 fold change (encorafenib) | log2 fold change [8] | log2 fold change (alisertib) | log2 fold change [9] | log2 fold change (gefitinib) | log2 fold change (barasertib)
1 | CD80 (UniProt P33681) | 0.115 | -0.113 | 0.063 | -0.001 | -0.011 | 0.239 | -0.177 | -0.069 | 0.032 | 0.071 | 0 | 0.014 | -0.085 | 0.11 | 0.016 | -0.082 | -0.345 | -0.011 | -0.001 | –
2 | C1orf131 isoform 5 (UniProt Q8NDD1) | 0.034 | 0.026 | 0.148 | -0.029 | -0.042 | -0.242 | 0.095 | -0.009 | 0.017 | -0.118 | -0.036 | 0.03 | 0.013 | 0.148 | 0.127 | 0.02 | 0.148 | -0.038 | 0.111 | –
3 | CAMK1 (UniProt Q14012) | -0.094 | – | 0.106 | -0.018 | -0.06 | -0.095 | 0.272 | -0.061 | -0.016 | -0.074 | 0 | 0.067 | 0.04 | -0.036 | -0.054 | -0.032 | 0.016 | 0.029 | -0.01 | 0.027
4 | CDKN1B (UniProt P46527) | -0.12 | 0.004 | 0.063 | -0.039 | 0.099 | 0.118 | -0.119 | -0.012 | 0.015 | 0.057 | 0.048 | 0.035 | 0.067 | -0.045 | 0.03 | -0.043 | – | 0.023 | – | -0.032
5 | C18orf25 isoform 2 (UniProt Q96B23) | -0.01 | 0.027 | 0.067 | -0.021 | -0.047 | -0.234 | 0.037 | -0.037 | – | 0.1 | 0.106 | 0.1 | 0.072 | 0.043 | 0.033 | -0.084 | 0.058 | 0.031 | 0.034 | -0.034
6 | CARD11 (UniProt Q9BXL7) | 0.088 | 0.012 | -0.087 | -0.071 | 0.082 | -0.024 | -0.014 | 0.063 | 0.002 | 0.073 | -0.023 | 0.022 | -0.005 | -0.029 | -0.021 | 0.072 | -0.028 | 0.025 | 0.014 | -0.075
7 | CDK17 isoform 2 (UniProt Q00537) | -0.115 | – | -0.078 | – | -0.007 | 0.091 | -0.299 | -0.017 | 0.03 | 0.599 (active) | -0.015 | -0.051 | 0.139 | -0.018 | 0.099 | -0.129 | -0.121 | – | -0.132 | 0.011
8 | CDKL5 (UniProt O76039) | -0.131 | 0.041 | -0.149 | -0.035 | – | -0.091 | 0.088 | -0.122 | 0.048 | 1.14 (active) | – | – | 0.55 | -0.052 | -0.038 | -0.116 | – | 0.058 | – | –
9 | C3orf33 (UniProt Q6P1S2) | 0.295 | -0.043 | – | 0.063 | -0.056 | -0.823 (active) | 0.216 | 0.045 | 0.047 | -0.166 | 0.124 | -0.084 | 0.224 | 0.115 | – | – | -0.13 | -0.111 | 0.006 | -0.04
10 | CEP41 (UniProt Q9BYV8) | -0.022 | 0.108 | 0.018 | -0.023 | – | 0.02 | -0.009 | -0.032 | 0.03 | 0.042 | – | 0.083 | 0.015 | 0.073 | 0.001 | -0.139 | 0.029 | -0.059 | 0.011 | 0.03
11 | CDK8 (UniProt P49336) | 0.065 | 0.138 | – | -0.083 | -0.011 | -0.134 | 0.045 | 0.109 | -0.001 | 0.384 (active) | -0.059 | -0.065 | -0.101 | 0.083 | – | – | -0.052 | -0.047 | 0.07 | 0.002
12 | BTRC (UniProt Q9Y297) | -0.002 | 0.023 | 0.076 | -0.041 | -0.088 | 0.073 | 0.067 | – | – | -0.05 | -0.019 | -0.049 | -0.018 | – | 0.035 | 0.172 | -0.022 | 0.096 | -0.058 | 0.052
13 | AUH (UniProt Q13825) | 0.083 | -0.009 | 0.042 | -0.093 | 0 | 0.1 | 0 | -0.101 | 0.047 | 0.221 | 0.147 | 0.057 | -0.169 | 0.049 | 0.015 | 0.023 | – | -0.052 | – | 0.004
14 | CEBPZOS (UniProt A8MTT3) | 0.031 | -0.026 | -0.048 | -0.007 | 0.024 | -0.176 | 0.041 | 0.03 | -0.005 | -0.063 | -0.124 | 0.015 | 0.075 | -0.055 | 0.064 | 0.046 | -0.064 | -0.099 | 0.006 | –
15 | ATF7IP2 (UniProt Q5U623) | 0.062 | -0.041 | – | 0.083 | -0.064 | -0.145 | 0.197 | – | 0.031 | -0.197 | 0.071 | -0.065 | -0.072 | – | – | – | 0.003 | 0.064 | 0.044 | 0.009
16 | CAPNS1 (UniProt K7ES78) | 0.143 | -0.07 | – | 0.033 | 0.076 | – | – | 0.12 | -0.071 | – | -0.074 | 0.001 | 0.035 | -0.068 | – | – | – | -0.083 | – | –
17 | CAMK2B (UniProt Q13554) | 0.011 | -0.058 | – | -0.145 | 0.022 | -0.021 | 0.049 | -0.077 | – | 0.318 | -0.035 | – | 0.009 | -0.069 | -0.045 | 0.067 | 0.001 | -0.005 | 0.026 | 0.014
18 | BRD3 (UniProt Q15059) | -0.046 | 0.038 | 0.451 (active) | 0.263 | – | -0.143 | 0.188 | 0.008 | -0.082 | -0.059 | – | 0.105 | 0.017 | 0.09 | -0.016 | 0.018 | -0.003 | -0.015 | -0.15 | -0.087
